HP1b binding inh: HP1-beta chromodomain-methylated histone interaction inhibition; P83916; AlphaScreen HP1-beta / biotin-H3K9me3 peptide binding; 0.56% of 390,000 active; Potency, µM (top dose mostly 114 µM), for inactives: at the top dose activity change, negative = inhibition, hits mostly inhibitors; note: potency is the fitted concentration of half-maximal effect; nearly all actives have a fitted effect of over 70% in size
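Compound inhibition of the preformed complex between 50 nM HP1-beta and 50 nM biotinylated H3K9me3 peptide was read by AlphaScreen. Buffer was PBS pH 7.4 with 0.01% Tween-20. Incubations ran 30 min at room temperature, with 10 ug/mL donor/acceptor beads.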
CtBP-E1A inh: CtBP/E1A binding inhibition. AlphaScreen GST-E1A/His-CtBP binding, 1536-well; active compounds read low. activity change, % (no concentration beside the values). 0.49% of 340,000 active. AID 651724; in the data active = activity change below about -65%; inconclusive = mostly about -30% to -63%; note: % is set by controls: 0 for no effect and ±100 for the full control effect
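AlphaScreen with 125 nM GST-E1A and 125 nM His-CtBP (5X stocks) in Tris pH 8.0, 300 mM NaCl, BSA, Tween 20, TCEP. Compounds preincubated 2 h at 37 deg C, then glutathione donor/nickel acceptor beads added for 1 h at 37 deg C in dark.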
G9a inh: inhibitors of human histone lysine methyltransferase G9a. Q96KQ7. G9a H3K9 monomethylation, AlphaScreen, 2 h. AID 504332. Potency, µM (series often up to 102 µM), for the others: top-dose activity, negative = inhibition, usual class: inhibitors. 8.8% of 350,000 active; note: potency is the fitted concentration of half-maximal effect; % is set by controls: 0 for no effect and ±100 for the full control effect; nearly all actives have a fitted effect of over 75% in size
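Compounds were preincubated with 20 nM G9a for 15 min, after which biotinylated H3K9 peptide (500 nM) and SAM (20 uM) started a 2 h room-temperature reaction. Monomethylated product was quantified by antibody-based AlphaScreen chemiluminescence.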
BAZ2B inh: BAZ2B (human) inhibition; Q9UIF8; AlphaScreen BAZ2B-H3K14Ac peptide displacement; Potency, µM (titrated, usually from 114 µM), inactives show top-dose activity change, negative = inhibition, actives largely listed as inhibitors; 4.4% of 360,000 active; AID 504333; note: potency is the fitted concentration of half-maximal effect; % is set by controls: 0 for no effect and ±100 for the full control effect; nearly all actives have a fitted effect of over 60% in size
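AlphaScreen displacement of biotin-H3(5-23)K14Ac peptide (50 nM final) from BAZ2B (50 nM final) in PBS pH 7.4, 0.01% Tween-20; complex preformed 30 min RT, then compounds (top 110 uM) 30 min RT, beads 20 min dark.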
Six1-Eya2 blk: Six1/Eya2 interaction inhibition | 0.56% of 360,000 active | Q15475+O00167 | activity change, % (no concentration beside the values) | AlphaScreen GST-Six1/His-Eya2 binding, biochemical; active compounds read low; in the data active = activity change below about -65%; inconclusive = mostly about -30% to -63%; note: % is set by controls: 0 for no effect and ±100 for the full control effect
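AlphaScreen with GST-Six1 and His-Eya2 (5X mix: 250 nM and 500 nM), glutathione donor and nickel acceptor beads; buffer 50 mM Tris pH 8.0, 300 mM NaCl, 1 mM TCEP; 1 h at 37 C in the dark.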
JMJD2A Tudor inh: JMJD2A Tudor domain (human) inhibition. O75164. Potency, µM (series often up to 114 µM), for inactives: at the highest dose activity change, negative = inhibition, usual class: inhibitors. AlphaScreen JMJD2A-Tudor / H3K4me3 peptide binding. 4.4% of 390,000 active; note: potency is the fitted concentration of half-maximal effect; % is set by controls: 0 for no effect and ±100 for the full control effect; nearly all actives have a fitted effect of over 50% in size
Target sequence (O75164 whole entry, looked up, the tested form may be a part): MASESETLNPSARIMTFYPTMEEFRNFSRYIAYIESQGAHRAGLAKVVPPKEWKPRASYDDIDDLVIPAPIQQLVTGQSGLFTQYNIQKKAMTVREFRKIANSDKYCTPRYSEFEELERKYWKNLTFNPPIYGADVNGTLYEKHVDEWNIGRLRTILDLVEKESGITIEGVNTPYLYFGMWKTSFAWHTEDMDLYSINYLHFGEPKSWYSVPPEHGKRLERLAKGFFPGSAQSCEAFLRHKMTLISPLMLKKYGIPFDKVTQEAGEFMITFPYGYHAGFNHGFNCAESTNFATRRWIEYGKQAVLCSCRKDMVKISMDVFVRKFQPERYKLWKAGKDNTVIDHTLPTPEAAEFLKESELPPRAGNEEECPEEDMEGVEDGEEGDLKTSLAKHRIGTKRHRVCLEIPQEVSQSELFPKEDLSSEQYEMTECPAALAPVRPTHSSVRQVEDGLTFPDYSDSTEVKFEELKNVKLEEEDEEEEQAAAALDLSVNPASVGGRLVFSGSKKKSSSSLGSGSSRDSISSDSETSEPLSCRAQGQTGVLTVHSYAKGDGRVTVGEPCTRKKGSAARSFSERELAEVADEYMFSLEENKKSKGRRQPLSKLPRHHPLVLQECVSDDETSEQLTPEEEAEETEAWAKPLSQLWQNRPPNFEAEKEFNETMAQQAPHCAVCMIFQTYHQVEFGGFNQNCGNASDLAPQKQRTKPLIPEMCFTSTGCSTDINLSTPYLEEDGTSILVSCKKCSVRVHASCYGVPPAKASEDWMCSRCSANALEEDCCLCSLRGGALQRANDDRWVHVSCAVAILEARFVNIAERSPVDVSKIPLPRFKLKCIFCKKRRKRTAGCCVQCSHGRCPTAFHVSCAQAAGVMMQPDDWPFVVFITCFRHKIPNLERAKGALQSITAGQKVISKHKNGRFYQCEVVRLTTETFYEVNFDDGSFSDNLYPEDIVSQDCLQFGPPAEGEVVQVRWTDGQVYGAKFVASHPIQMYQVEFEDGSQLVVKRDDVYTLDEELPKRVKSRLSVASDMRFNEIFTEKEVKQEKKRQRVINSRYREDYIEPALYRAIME
* hit, by the source's call; ? = inconclusive; . = no result shown; [ ] = dose if it differs, or a comment. Rows were chosen to be rich in hits. Some 10% of all compounds tested hit in one or more screens of this group. Unless noted, calls come from the whole dose curve; as a rule, active = well fitted inhibition curve with a large enough effect; inconclusive = small, poorly fitted or top-dose-only effect; inactive = no such curve, though single readings can be large or run the other way.

SMILES	HP1b binding inh	CtBP-E1A inh	G9a inh	BAZ2B inh	Six1-Eya2 blk	JMJD2A Tudor inh
CCC12CN3CC(C)(CN(C1)C3c1c(C)n(C)c3ccccc13)C2=O (stereo not drawn)	34.1%	.	-27.7%[59 µM]	-21.5%	.	-4.7%
CCNc1ccc(Br)cc(C(=O)/C=C/c2c(Cl)cccc2Cl)c1=O	?	-3.2	3.98µM*	25.1µM*	-12.3	89.1µM*
CC(C)COc1ccc(C(=O)Nc2cc(-c3ccccc3)no2)cc1	28.0%	.	2.2%[59 µM]	-9.8%	.	-2.4%
Nc1nc2c(F)c(F)c(F)cc2s1	3.2%	.	17.8µM*	-1.9%	4.4	-13.6%
CC(=O)Nc1cccc(/C(C)=N/NC(N)=S)c1	-6.5%	3.6	31.6µM*	-13.1%	0.3	-2.6%
CCc1c(C)sc(NC(=O)c2ccoc2C)c1C(N)=O	28.2µM*	-9.0	7.08µM*	?	-25.1	56.2µM*
O=c1c(-c2ccc(F)cc2)nc2cnc(N3CCNCC3)nc2n1-c1ccccc1	.	.	-18.2%[0.501 µM]	.	.	.
CCc1ccc(-n2c(=O)c3c4c(sc3n(Cc3ccccc3C#N)c2=O)CCCC4)cc1	57.6%	.	16.0%[59 µM]	28.1%	.	-18.1%
CCC1CCCCN1C(=O)CNCC1CCCO1 (stereo not drawn)	-23.7%	7.2	17.8µM*	-38.7%	-0.3	-7.4%[11.4 µM]
COc1cc(CN2CCC(C(=O)N3CCN(c4ccccc4F)CC3)CC2)ccc1O	?	-1.9	14.1µM*	56.2µM*	5.0	2.51µM*
O=C(NN=Cc1ccccc1O)C1CC1	39.9%	?	.	.	?	-4.9%
COc1cccc(CNC(=O)C2CCN(S(=O)(=O)c3cn(C)cn3)CC2)c1	10.6%	.	13.9%[59 µM]	-4.9%	.	-4.6%
CCN1C(=NCCOC)N[C@@H](CCc2ccccc2)[C@H](C(=O)OC)[C@H]1C	15.3%	4.9	1.9%[12.7 µM]	3.7%	8.1	39.8µM*
C=CCN=c1scc(-c2ccco2)n1/N=C/c1ccc(O)c(O)c1O	14.1µM*	-77.8*	7.94µM*	12.6µM*	-66.5*	50.1µM*
O=C(Nc1nnc(-c2cccs2)o1)C1CC1	27.2%	-11.4	50.1µM*	?	-7.5	50.1µM*
CC[n+]1c(C)sc2c(C)cc(C)cc21	54.9%	1.6	-45.7%[59 µM]	-1.3%	0.7	-28.1%
CC1(C)CCC(=O)c2ccccc21	15.8%	-4.1	.	.	5.3	5.5%
COc1cc(NC(=O)c2csc(N)n2)cc(C(=O)Nc2cccc(C(F)(F)F)c2)c1	56.4%	0.1	-7.7%[12.7 µM]	-8.2%	-3.2	0.0%
CC(C)CN(C(=O)C1CC1)c1c(N)n(Cc2ccccc2)c(=O)[nH]c1=O	-3.2%	-3.4	-25.4%	2.5%	8.7	-20.7%
O=C(CSc1nnc(-c2cccnc2)o1)Nc1ccc(F)cc1	.	2.3	.	.	0.9	.
Fc1ccc(C2CC(c3ccco3)=NN2c2ccccc2)cc1 (stereo not drawn)	379.3%	161.6	.	147.5%	153.4	193.6%
CCOc1ccc(NC(=O)CN(C)C(=O)c2ccc3nc(CC)c(CC)nc3c2)cc1OCC	16.6%	-0.3	50.1µM*	0.3%	-16.4	-18.6%
O=c1[nH]c(Cc2cccs2)nc2scc(-c3ccc(Cl)cc3)c12	8.7%	0.8	.	-1.5%	1.1	-4.8%
COc1cccc(OC)c1C1=Nn2c(nnc2-c2ccccc2C)SC1	.	.	.	.	.	-30.3%
CCOC(=O)C1(N(CC)CC)Sc2cc(C)ccc2NC1=O (stereo not drawn)	5.5%	-2.5	?	?	-5.1	-8.7%[57.1 µM]
SMILES	HP1b binding inh	CtBP-E1A inh	G9a inh	BAZ2B inh	Six1-Eya2 blk	JMJD2A Tudor inh
O=C(CSc1c2c(nc3ccccc13)CCC2)Nc1ccc(F)cc1	43.9%	.	3.1%[59 µM]	.	.	-4.0%
O=C1CC(N2CCOCC2)=NN1c1ccc([N+](=O)[O-])cc1	-3.6%	0.0	.	-25.7%	26.9	-34.7%
Fc1ccc(C2c3[nH]c4ccccc4c3CCN2Cc2cccn2-c2ncccn2)cc1 (stereo not drawn)	35.6%	-8.4	.	-0.2%	-27.4	-22.3%
Cc1c(C(=O)OC(C)C)sc(N)c1C(=O)OC(C)C	19.4%	-7.8	?	4.4%	7.5	-3.4%
CSc1ccc(CCNC(=O)C(C)n2nc(C)c3sc4ccccc4c3c2=O)cc1 (stereo not drawn)	13.6%	.	?	?	.	-22.5%
O=C(O)CCn1ccc2cc(S(=O)(=O)N3CCCCC3)ccc21	24.3%	.	5.8%[59 µM]	7.1%	.	-16.8%
CCn1cc2c(n1)-c1c(oc(C(=O)Nc3cccc(C(F)(F)F)c3)c1C)CC2	17.4%	.	?	-30.7%	.	-28.9%
CCn1ccnc1CN(C)Cc1cn(-c2cccc(C)c2)nc1-c1cccc(F)c1	?	0.0	11.2µM*	35.5µM*	?	50.1µM*
CC1=C(C(N)=O)C(c2ccccc2[N+](=O)[O-])n2ncnc2N1 (stereo not drawn)	?	.	28.2µM*	-0.6%	-26.4	39.8µM*
Cc1ccc(CNC(=O)c2ccccc2SCC(=O)NCC2CCCCC2)cc1	38.9%	-2.5	44.7µM*	6.6%	-7.1	-11.1%
Oc1cccc(/C=N/Nc2cc(N3CCCC3)nc(N3CCCC3)n2)c1	?	?	-9.0%[59 µM]	44.7µM*	?	56.2µM*
CCc1ccc(C(=O)c2cn(CC(=O)Nc3ccc4c(c3)OCCO4)c3ccc(CC)cc3c2=O)cc1	42.8%	.	-0.6%[59 µM]	79.4µM*	.	2.0%
O=C(CSc1ncn[nH]1)N1N=C2/C(=C/c3ccccc3)CCCC2C1c1ccccc1 (stereo not drawn)	8.8%	-11.4	11.2µM*	-24.8%	-10.1	?
O=c1cc(-c2cccc(F)c2)[nH]c2cc(Cl)ccc12	.	.	-4.9%	.	.	.
CCOC(=O)CN(Cc1ccccc1)C(C(=O)NC1CCCCC1)c1ccc(C)cc1 (stereo not drawn)	20.7%	.	14.9%[59 µM]	11.5%	.	-8.5%
COc1cc(-c2nc3ccccn3c2/N=C/c2ccc(F)cc2)ccc1O	?	-4.9	35.5µM*	?	-9.6	?
Oc1ccccc1/C=N/Nc1ccccc1	22.0%	0.0	8.91µM*	-35.9%	-14.7	-31.9%
CC1CCCCN1S(=O)(=O)c1ccc(S(=O)(=O)N2CCN(c3ccccc3)CC2)cc1 (stereo not drawn)	30.1%	-0.1	50.1µM*	6.7%	-0.5	-0.9%
O=C(COC(=O)c1ccc(Cl)nc1)Nc1nnc(-c2ccccc2)o1	15.7%	?	-7.3%	50.1µM*	-27.6	79.4µM*
Cc1ccccc1-c1nc(S(=O)(=O)c2ccc(Br)cc2)c(NCc2cccnc2)o1	11.8%	-9.4	-47.7%	-11.8%	-9.0	-32.5%
O=[N+]([O-])c1ccc(O)c(Nc2c([N+](=O)[O-])ccc3nonc23)c1	-24.2%[57 µM]	-22.8	50.1µM*	50.1µM*	0.5	?
Cc1ccc(C(=O)N/C(=C\c2cccs2)C(=O)NCCCn2ccnc2)cc1C	13.3%	-15.4	11.8%	50.1µM*	-13.7	?
COc1cc(NC(=O)c2nccnc2C(=O)O)cc(OC)c1	15.9%	-2.1	22.4µM*	?	-10.2	39.8µM*
CCOc1ccc(N2C(=O)N(Cc3ccc(C)cc3C)c3ccccc3S2(=O)=O)cc1	32.8%	.	-12.2%[59 µM]	-3.0%	.	-16.7%
CCCCn1c(N)c(N(CCC(C)C)C(=O)CSc2nc3ccccc3n2C)c(=O)[nH]c1=O	-39.0%	-15.5	.	.	-1.0	79.4µM*

Source: PubChem BioAssay
